Several values for one entry are separate records, joined by “and”; a condition that tells them apart may be missing. Equal values may be shown once. Among all 5,500 compounds or so, about 2,000 (36%) were called active. Roughly 18% stayed inconclusive and do not appear here. Cut-off read from the data, not from the text of the source: active = normalized growth mostly below about 0.91 (no sharp cut-off); inconclusive = no clear call, values can overlap the other calls; inactive = mostly above about 0.92. The list shows a part of the results.
Assay: chemical genetic growth profiling, strain panel (AID 1159580);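 note: tested at 20 µM; growth read once vehicle control cultures reached saturation at 30 °C; 1 = growth at the plate median or of vehicle wells; lower values mean less growth of the strain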
Details: S. cerevisiae deletion strains, growth OD

Measured: normalized growth

COc1ccc(CCN2CCC(Nc3nc4ccccc4n3Cc3ccc(F)cc3)CC2)cc1
inactive: locus YAL030W, strain snc1, hits give low values 0.988 | locus YBL061C, strain skt5, hits give low values 0.969 | locus YBR009C, strain hhf1, hits give low values 0.936 | locus YBR023C, strain chs3, hits give low values 0.959 | locus YBR171W, strain sec66, hits give low values 0.992 | locus YBR229C, strain ROT2, hits give low values 0.972 | locus YBR231C, strain swc5, hits give low values 0.981 | locus YBR279W, strain paf1, hits give low values 0.954 | locus YCL011C, strain gbp2, hits give low values 0.935 | locus YCL016C, strain dcc1, hits give low values 0.919 | locus YCL029C, strain bik1, hits give low values 0.983 | locus YCL061C, strain MRC1, hits give low values 0.96 | locus YCL069W, strain vba3, hits give low values 0.953 | locus YCR088W, strain abp1, hits give low values 0.924 | locus YDL005C, strain med2, hits give low values 0.967 | locus YDL035C, strain GPR1, hits give low values 0.972 | locus YDL040C, strain nat1, hits give low values 0.985 | locus YDL074C, strain BRE1, hits give low values 0.935 | locus YDL101C, strain DUN1, hits give low values 0.984 | locus YDL134C, strain PPH21, hits give low values 0.983 | locus YDL185W, strain tfp1, hits give low values 0.984 | locus YDL192W, strain arf1, hits give low values 0.986 | locus YDR001C, strain nth1, hits give low values 0.972 | locus YDR101C, strain arx1, hits give low values 0.992 | locus YDR150W, strain NUM1, hits give low values 1 | locus YDR159W, strain sac3, hits give low values 0.986 | locus YDR162C, strain NBP2, hits give low values 0.986 | locus YDR195W, strain ref2 0.971 | locus YDR297W, strain sur2, hits give low values 0.999 | locus YDR318W, strain mcm21, hits give low values 0.984 | locus YDR334W, strain swr1, hits give low values 0.979 | locus YDR335W, strain msn5, hits give low values 0.959 | locus YDR392W, strain spt3, hits give low values 0.742 | locus YDR502C, strain sam2, hits give low values 0.977 | locus YEL003W, strain gim4, hits give low values 0.96 | locus YEL061C, strain CIN8 (second series), hits give low values 0.981 | locus YEL061C, strain CIN8, hits give low values 0.993 | locus YER015W, strain faa2, hits give low values 0.93 | locus YER110C, hits give low values 0.992 | locus YER111C, strain swi4, hits give low values 0.962 | locus YER155C, strain BEM2, hits give low values 0.991 | locus YER167W, strain BCK2, hits give low values 0.973 | locus YGL078C, strain dbp3, hits give low values 0.985 | locus YGL086W, strain mad1, hits give low values 1.02 | locus YGL167C, strain pmr1, hits give low values 1 | locus YGL173C, strain kem1, hits give low values 0.982 | locus YGL227W, strain vid30, hits give low values 0.981 | locus YGL240W, strain doc1, hits give low values 0.978 | locus YGL248W, strain PDE1, hits give low values 0.985 | locus YGR229C, strain SMI1, hits give low values 0.971 | locus YGR252W, strain gcn5, hits give low values 0.9 | locus YHR013C, strain ard1, hits give low values 0.857 | locus YHR027C, strain rpn1, hits give low values 0.954 | locus YHR030C, strain SLT2, hits give low values 0.997 and 0.996 | locus YHR079C, strain IRE1 (second series), hits give low values 0.984 | locus YHR079C, strain IRE1, hits give low values 0.972 | locus YHR094C, strain hxt1, hits give low values 0.986 | locus YHR129C, strain ARP1, hits give low values 0.988 | locus YHR142W, strain chs7, hits give low values 0.888 | locus YHR200W, strain rpn10, hits give low values 0.994 | locus YIL066C, strain RNR3, hits give low values 0.974 | locus YIL125W, strain kgd1, hits give low values 0.993 | locus YIR030C, strain dcg1, hits give low values 0.99 | locus YJL095W, strain BCK1 (second series), hits give low values 0.991 | locus YJL095W, strain BCK1, hits give low values 0.923 and 0.988 | locus YJL115W, strain asf1, hits give low values 0.976 | locus YJL129C, strain trk1, hits give low values 0.972 | locus YJL134W, strain LCB3, hits give low values 0.998 | locus YJL154C, strain vps35, hits give low values 0.962 | locus YJL164C, strain tpk1, hits give low values 0.957 | locus YJL166W, strain qcr8, hits give low values 0.974 | locus YJL168C, strain set2, hits give low values 0.994 | locus YJL187C, strain SWE1 (second series), hits give low values 0.976 | locus YJL187C, strain SWE1, hits give low values 0.982 | locus YJR043C, strain POL32, hits give low values 0.998
active: locus YAL021C, strain ccr4, hits give low values 0.721 | locus YAL026C, strain drs2, hits give low values 0.783 | locus YBR021W, strain FUR4, hits give low values 0.821 | locus YDR069C, strain doa4, hits give low values 0.874 | locus YDR137W, strain rgp1, hits give low values 1.18 [resistant] | locus YDR388W, hits give low values 0.687 | locus YEL037C, strain rad23, hits give low values 0.867 | locus YER016W, strain bim1, hits give low values 0.911 | locus YER155C, strain BEM2 (second series), hits give low values 0.822 | locus YFR010W, strain ubp6, hits give low values 0.838 | locus YGL253W, strain hxk2, hits give low values 0.904 | locus YGR135W, strain pre9, hits give low values 0.877 | locus YIL073C, strain SPO22, hits give low values 1.74 [resistant] | locus YJL092W, strain hpr5, hits give low values 0.917

Reference: PubChem BioAssay AID1159580 (chemical genetic matrix, 2015)
